This is one part of a sample in which hits are shown more often than they occur.
CHX counter – counter-screen for Shiga toxin inhibitors: cycloheximide protein synthesis inhibition; 12% of 300,000 active; AID 2314; cell reporter, cycloheximide protein synthesis inhibition counterscreen; max response, %; in the data active = max response mostly above about 13%, no sharp cut-off; inactive = mostly below about 14%; also: read at 38.3 µM for the half of the compounds with a filed dose
Shiga inhibitor – Shiga toxin inhibition; 9.2% of 290,000 active; Vero cells, Shiga toxin protein synthesis inhibition reporter; inhibition, % at 38.7 µM; in the data active = inhibition mostly above about 28%, no sharp cut-off; inactive = mostly below about 43%
Sm TGR block – blocks Schistosoma mansoni thioredoxin glutathione reductase; Q962Y6; purified TGR, DTNB reduction, TNB absorbance 405 nm; Potency, µM (series often up to 114 µM), hits mostly inhibitors; 3% of 360,000 active; also: nearly all actives have a fitted effect of over 60% in size
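Kinetic colorimetric format: TGR-catalysed, NADPH-driven DTNB reduction monitored via TNB absorbance. Enzyme dispensed at 20 nM; compound exposure 15 min at room temperature before reaction start.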
LmPK inh – LmPK (Leishmania mexicana) enzyme inhibition. 0.37% of 290,000 active. Potency, µM (titrated, usually from 57.5 µM), usual class: inhibitors. purified LmPK, Kinase-Glo ATP luminescence, 1 h. AID 1721. Q27686
Target sequence (Q27686 whole entry, looked up): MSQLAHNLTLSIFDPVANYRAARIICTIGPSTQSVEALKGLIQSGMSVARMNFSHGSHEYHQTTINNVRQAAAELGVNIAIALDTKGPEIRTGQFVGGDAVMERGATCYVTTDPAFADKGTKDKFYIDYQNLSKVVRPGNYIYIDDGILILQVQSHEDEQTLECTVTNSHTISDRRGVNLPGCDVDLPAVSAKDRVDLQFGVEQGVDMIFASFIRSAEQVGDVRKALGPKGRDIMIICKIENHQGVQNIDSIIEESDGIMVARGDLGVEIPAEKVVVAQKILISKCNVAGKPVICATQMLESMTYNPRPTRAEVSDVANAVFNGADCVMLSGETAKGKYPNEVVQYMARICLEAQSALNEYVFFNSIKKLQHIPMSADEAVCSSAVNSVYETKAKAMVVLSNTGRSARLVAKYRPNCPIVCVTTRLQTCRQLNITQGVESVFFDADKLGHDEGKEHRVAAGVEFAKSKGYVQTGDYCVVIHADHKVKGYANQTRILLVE
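In 50 mM imidazole pH 7.2 with 7 mM MgCl2, LmPK (0.1 nM) turned over PEP (0.5 mM) and ADP (0.1 mM) for 1 h at room temperature. Luciferase read-out of ATP.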
FBPA Giardia inh – Giardia lamblia aldolase inhibition | 0.71% of 290,000 active | Potency, µM (highest dose often 59.6 µM), hits mostly inhibitors | AID 2451 | A8B2U2 | purified Giardia FBPA; also: nearly all actives have a fitted effect of over 55% in size
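Giardia FBPA (40 nM reagent) was preincubated 10 min at RT with compound (up to 57.5 uM final), then substrate plus GAPDH/TPI/NAD/arsenate coupling system with diaphorase/resazurin was added; resorufin fluorescence (525/598 nm) was read after 20 min.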
TbPYK inhibitor – inhibitors of Trypanosoma brucei pyruvate kinase. TbPYK enzyme, Kinase-Glo Plus ATP luminescence, 45 min. Potency, µM (highest dose often 76.8 µM), hits mostly inhibitors. 0.12% of 410,000 active. AID 624173; also: nearly all actives have a fitted effect of over 50% in size
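Screened from lowest to highest concentration, compounds were pinned into TbPYK/substrate mixtures, and ADP (130 uM final) was added. Plates sat at room temperature for 45 min prior to Kinase-Glo Plus detection by luminescence.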
Hits are given with their value; [ ] = another dose, or the depositor's remark. Unless noted, calls follow the shape of the dose curve; as a rule, active = well fitted curve in the direction sought with a large enough effect; inconclusive = small, poorly fitted or top-dose-only effect, or another doubt; inactive = no such curve, though single readings can be large; an effect the other way counts as inactive or inconclusive.

COc1ccccc1-c1nnc(SCC(=O)N2CCCC2)o1 was read as CHX counter inactive, Shiga inhibitor 39.6, Sm TGR block inactive, LmPK inh inactive, FBPA Giardia inh inactive and TbPYK inhibitor inactive.
For CC(=O)c1ccc(NC(=O)c2cccc(NC(=O)c3ccccc3)c2)cc1 the results were CHX counter 23.2, Sm TGR block inactive, LmPK inh inactive, FBPA Giardia inh inactive and TbPYK inhibitor inactive.
`Cc1ccc(Oc2cc(C)nc(-c3ccccc3O)n2)cc1` gave CHX counter 36.6, Shiga inhibitor inactive, Sm TGR block inactive, LmPK inh inactive, FBPA Giardia inh inactive and TbPYK inhibitor inactive.
`CC(C)CN(CC(C)C)C(=O)c1cc(S(=O)(=O)N2CCCCC2)c[nH]1` gave CHX counter inactive, Shiga inhibitor inactive, Sm TGR block inactive, LmPK inh inactive and TbPYK inhibitor inactive.
Screening COC(=O)c1sccc1S(=O)(=O)N(CC(=O)Nc1cc(C)ccc1C)c1ccc(C)c(C)c1 returned Sm TGR block inactive and TbPYK inhibitor inactive.
For CCN(CC)CCCN1C=C2C(=O)C(C)(OC(=O)C3CCCC3)C(=O)C=C2C=C1c1ccsc1 (stereo not drawn) the results were CHX counter inactive, Shiga inhibitor inactive, Sm TGR block 50.1µM, LmPK inh inactive[11.5 µM], FBPA Giardia inh inconclusive and TbPYK inhibitor inactive.
CCOC(=O)c1c(N)sc(C(=O)Nc2ccc3c(c2)OCO3)c1C was read as CHX counter inactive, Shiga inhibitor inactive, Sm TGR block inactive, LmPK inh 5µM, FBPA Giardia inh inactive and TbPYK inhibitor inactive.
O=Cc1cn(Cc2ccc([N+](=O)[O-])cc2)c2ccccc12 was read as CHX counter inactive, Shiga inhibitor inactive, Sm TGR block inactive, LmPK inh inactive, FBPA Giardia inh inactive and TbPYK inhibitor inactive.
CCN(CCn1cccn1)C(=O)c1ccc(OC2CCN(C(=O)COC)CC2)cc1 was read as CHX counter 21, Shiga inhibitor inactive, Sm TGR block inactive, LmPK inh inactive, FBPA Giardia inh inactive and TbPYK inhibitor inactive.
Screening O=C(O)C(=O)Cc1c[nH]c2ccccc12 returned CHX counter inactive, Shiga inhibitor inactive, Sm TGR block 44.7µM, LmPK inh inactive, FBPA Giardia inh inconclusive and TbPYK inhibitor inactive.
Screening CNc1ccc(Br)cc(C(=O)/C=C/c2ccc3c(c2)OCO3)c1=O returned CHX counter 25, Shiga inhibitor inactive, Sm TGR block 2.8µM, LmPK inh inactive, FBPA Giardia inh inconclusive and TbPYK inhibitor inactive.
For COc1cc(C2c3cc4c(cc3C(OC(C)=O)[C@H]3COC(=O)C23)OCO4)cc(OC)c1OC (stereo partly drawn) the results were FBPA Giardia inh inactive.
C=C[C@@H](C1=CC(=O)C(OC)=C(OC)C1=O)c1ccccc1 was read as FBPA Giardia inh 22.3µM.
For CC1Cc2cc(/C(O)=C3/C(=O)C(=O)N(CCN4CCOCC4)C3c3ccc([N+](=O)[O-])cc3)ccc2O1 (stereo not drawn) the results were CHX counter 15.3, Shiga inhibitor inactive, Sm TGR block inactive, LmPK inh inactive, FBPA Giardia inh inactive and TbPYK inhibitor inactive.
For O=C(O)c1cccc(N2C(=O)c3ccc(C(=O)c4cccc([N+](=O)[O-])c4)cc3C2=O)c1 the results were CHX counter inactive, Shiga inhibitor inactive, Sm TGR block 50.1µM, LmPK inh inactive, FBPA Giardia inh inactive and TbPYK inhibitor inactive.
For CCOc1ccccc1NC(=O)C(C)n1nnc2sc3c(c2c1=O)CCCC3 (stereo not drawn) the results were Sm TGR block inactive and TbPYK inhibitor inactive.
Screening C[C@@H](C(=O)Nc1ccc2ccccc2c1)[C@H]1C[C@]1(C)[C@H](NC(=O)OCc1ccccc1)c1ccccc1 returned CHX counter 19.2, Shiga inhibitor 51.2, Sm TGR block inactive, LmPK inh inactive, FBPA Giardia inh inactive and TbPYK inhibitor inactive.
For O=C(Oc1oc(-c2ccco2)nc1C=Nc1ccccc1)c1ccoc1 the results were CHX counter 17.1, Shiga inhibitor inactive, Sm TGR block 1.41µM, LmPK inh inactive, FBPA Giardia inh inactive and TbPYK inhibitor inactive.
COc1cc(/C=N/NC(=O)c2cc(-c3cccs3)nc3ccccc23)ccc1O was read as CHX counter inactive, Shiga inhibitor 45.0, Sm TGR block inactive, LmPK inh inactive, FBPA Giardia inh inactive and TbPYK inhibitor inactive.
`CSCC[C@H](NC(=O)N1CCn2c1nc1ccccc12)C(=O)NCc1ccc(C)cc1` gave CHX counter inactive, Shiga inhibitor inactive, Sm TGR block inactive, LmPK inh inactive and TbPYK inhibitor inactive.
For Cc1[nH]nc(N)c1N=Nc1ccc(Br)cc1 the results were CHX counter 29, Shiga inhibitor 41, LmPK inh inactive and FBPA Giardia inh inactive.
For CC/C(=N\NC(=O)CNC(=O)/C=C/c1ccco1)c1ccccc1 the results were CHX counter inactive, Shiga inhibitor inactive, Sm TGR block inactive, LmPK inh inactive, FBPA Giardia inh inactive and TbPYK inhibitor inactive.
`CCC(=NN=C(CC)c1ccccc1O)c1ccccc1O` gave TbPYK inhibitor inactive.
For CCn1c(=S)[nH]c2scc(-c3cccs3)c2c1=O the results were CHX counter inactive, Shiga inhibitor inactive, Sm TGR block inactive, LmPK inh inactive, FBPA Giardia inh inactive and TbPYK inhibitor inconclusive.
For Cc1occc1C(=O)Nc1cccc(C(F)(F)F)c1 the results were CHX counter inactive, Shiga inhibitor inactive, Sm TGR block inconclusive, LmPK inh inactive, FBPA Giardia inh inactive and TbPYK inhibitor inactive.
Screening COc1cccc(CN2CCN(Cc3ccc(O)c(OC)c3)CC2CCO)c1 (stereo not drawn) returned CHX counter inactive, Shiga inhibitor inactive, Sm TGR block 35.5µM, LmPK inh inactive, FBPA Giardia inh inactive and TbPYK inhibitor inactive.
O=C(C[n+]1ccccc1)c1ccc(-c2ccccc2)cc1 was read as CHX counter inactive, Shiga inhibitor inactive, Sm TGR block inactive, LmPK inh inactive, FBPA Giardia inh inactive and TbPYK inhibitor inactive.
O=C(NCCCCc1ccccc1)c1ccc(Br)cc1 was read as CHX counter 38.1, Shiga inhibitor 55.7, Sm TGR block inactive, LmPK inh inactive, FBPA Giardia inh inactive and TbPYK inhibitor inactive.
For COc1ccc(C(=O)C2CC2)cc1 the results were TbPYK inhibitor inactive.
Screening CC(C)(C)c1ccc(/C=C/C(=O)N2CCN(c3ncccn3)CC2)cc1 returned CHX counter inactive, Shiga inhibitor inactive, Sm TGR block inactive, LmPK inh inactive, FBPA Giardia inh inactive and TbPYK inhibitor inactive.
Screening CC(C)(C)OC(=O)C[C@@H]1C/C=C\C[C@H](CC(=O)N(CCO)Cc2ccccc2)C(=O)N[C@@H](Cc2c[nH]c3ccccc23)COC1=O returned TbPYK inhibitor inactive.
CCOc1ccc(-n2c(=O)c3sc4ccccc4c3n(Cc3ccc(F)cc3)c2=O)cc1 was read as Sm TGR block inactive and TbPYK inhibitor inactive.
CCCc1ccc(OC(C)C(=O)Nc2sc3c(c2C(=O)OC)CCCCC3)cc1 (stereo not drawn) was read as Sm TGR block inactive and TbPYK inhibitor inactive.

Screening results from PubChem.
